# Screening results deposited in PubChem BioAssay by University of Kansas High Throughput Screening Laboratory.
# mHTT-CaM PPI inh: disrupts binding of mutant huntingtin to calmodulin. inhibition, % at 15 µM. AlphaScreen His-mHTT/GST-CaM binding, luminescence. P42858. 3.6% of 190,000 active;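 also: 0% = both proteins with DMSO and 100% = one protein alone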
# Pf apPOL block: Pf-apPOL DNA polymerase inhibition; Recombinant Pf-apPOL, molecular beacon fluorescence, 1.5 h; inhibition, % at 10 µM; 0.25% of 210,000 active; AID 1794808
# * hit, by the source's call; . = no result given; ! = not active in a repeat. Only some compounds are listed: those with a hit (about 3.5% of all), similar ones and a draw of the others. Rule as the data show it: active = inhibition above about 50%; inactive = the rest.
SMILES,mHTT-CaM PPI inh,Pf apPOL block
Cc1ccccc1CSc1nc2c(c(=O)n1-c1ccccc1)SCC2,1,-4
CC(C)n1c(C(O)c2ccc(OCc3ccccc3)cc2)nc2ccccc21 (stereo unspecified),81*,10
N#CC1=C(N)OC2=C(C(=O)CC(c3ccccc3)C2)C1C1CCCCC1 (stereo unspecified),60*!,51*!
CN1C(=O)C(=O)C(=C(O)c2ccccc2)C1c1ccc(F)cc1 (stereo unspecified),3,2
CC(=NS(=O)(=O)c1ccc(C)cc1)N1CCOCC1,-3,4
CC(C)CCNC(=O)C1CCN(c2ncccc2-c2nc(-c3ccccc3)no2)CC1,-6,-3
CC1CCN(c2ccc(C=O)cc2[N+](=O)[O-])CC1,21,-5
O=C(Cc1csc(NC(=O)c2cccs2)n1)NO,15,72*
O=C(NCCC1=CCCCC1)c1ncn[nH]1,94*,-10
CC(C)[C@H]1COCCS(=O)(=O)N1Cc1ccc(Cl)cc1,3,7
COc1ccc(C2C(=C(O)c3ccccc3)C(=O)C(=O)N2C)c(OC)c1 (stereo unspecified),8,6
COc1ccc(-c2csc(Nc3cccc(O)c3)n2)cc1,89*,-5
C=CCc1cc(/C=C2\Sc3ccccc3C2=O)cc(OCC)c1O,6,6
O=C(CN1C(=O)C(=O)c2ccccc21)NCCc1ccccc1,9,-14
CCCc1ccc(OCC(O)CN2CCN(Cc3ccccc3)CC2)cc1 (stereo unspecified),10,-6
COc1ccc(-n2cnc3cc(N=Cc4ccccc4O)ccc32)cc1,14,-5
O=C(NCc1ccccc1)c1cc2cn(C3CC3)cc2s1,42,18
O=[N+]([O-])c1ccc(N2CCN(c3cccc(C(F)(F)F)c3)CC2)s1,38,-1
O=C(NCC1CCN(Cc2ccco2)CC1)c1ccccc1Cl,-8,-3
COCCn1cc2c3c(cccc31)CN(C(=O)c1ccc(Br)o1)CC2,76*,-7
COc1cc(C(=O)N2CCC3(CC2)NC(=O)c2ccccc2N3C)cc(OC)c1OC,3,3
O=C(O)CCCc1nc2ccccc2[nH]1,-6,-2
COc1ccc(OCCN2CCCCCC2)cc1,4,-3
COc1ccc(O)c(C(=O)CC(=O)c2ccccc2C)c1,62*,-10
COc1cccc(C2C=C(c3ccc(F)cc3)Nc3ncnn32)c1OC(F)F (stereo unspecified),73*,-5
SMILES,mHTT-CaM PPI inh,Pf apPOL block
CCC1=NN(C(=O)c2ccc(I)cc2)C(O)(C(F)(F)F)C1 (stereo unspecified),15,3
COc1ccc(-c2csc(Nc3ccc(N(C)C)cc3)n2)cc1OC,97*,-1
COc1ccc2nc(-c3ccc(OC)c(NC(=O)CC4CCCC4)c3)cn2n1,-10,-12
N=c1c(C(=O)NCc2cccnc2)cc2c(=O)n3ccccc3nc2n1Cc1ccco1,4,-8
Cc1ccc(OCC(=O)N2CCC(OCc3nc(C)no3)CC2)cc1,1,-4
COC(=O)c1ccc2c(=O)n(-c3cccc(Cl)c3)c(N3CCSC3)nc2c1,-8,1
Cc1ccc(NC(=O)CN2CCC(c3nc(-c4ccc(F)cc4)no3)CC2)c(Cl)c1,-4,-4
COc1ccc(CNC(=O)c2ccc(-c3cccnc3)cc2)cc1,-3,-4
O=C1Nc2ccccc2C1=Nc1ccc(C(=O)O)cc1,1,0
Cc1ccc2c(c1)NC(=O)c1cc(NC(=O)c3ccccc3Br)ccc1O2,-2,-1
Cc1ccc2nc(/C(C#N)=C/c3ccc(-c4ccc5c(c4)C(=O)NC5=O)o3)[nH]c2c1,68*,-4
O=C(c1cccc(Oc2cc(-c3ccccc3)ncn2)c1)N1CCCC1,70*,60*
c1ccc(-c2nnc(SCC3CCOCO3)n2-c2ccccc2)cc1 (stereo unspecified),3,-4
Cc1c(Cl)cccc1NC(=O)CSc1nnc(CCn2ccc(=O)[nH]c2=O)o1,-8,0
COc1cc(C2Nc3cccc4cccc(c34)N2)cc(OC)c1OC,28,9
O=[N+]([O-])c1cc(O)c2ncccc2c1,100*,-186
